# Test results from PubChem BioAssay (EPA / NIEHS).
# Activity calls are given as the source filed them. Rule for the calls: active = hit-call score of the fitted dose curve at least 0.9, where 1 is the maximum; inactive = score below 0.9.
# Test: BSK_hDFCGF_Proliferation: Cell Proliferation Assessment in the BioMAP Diversity Plus: hDFCGF Assay (AID 2283059);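 note: curves fitted for both rise and fall of signal versus DMSO baseline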
# Details: primary human foreskin fibroblasts
# How it was run: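 Sub-confluent human foreskin fibroblast cultures receive test chemical […]. Relative cell number is quantified by sulforhodamine B staining (0.1%, after 10% TCA fixation) at 560 nm, with bidirectional fitting referenced to DMSO.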
SMILES,AC50,outcome
CC1(C)CCC(=Cc2ccc(Cl)cc2)C1(O)Cn1cncn1 (centres undefined),1.31 µM (active),–
CC1(C)C(C(=O)OC(C#N)c2cccc(Oc3ccccc3)c2)C1(C)C (centres undefined),8.2 µM (active),–
CCOP(=O)(OCC)Oc1nc(Cl)c(Cl)cc1Cl,12 µM (active),–
CCSC(=O)N1CCCCCC1,–,inactive
CCCN(CC)CC1COC2(CCC(C(C)(C)C)CC2)O1 (centres undefined),5.6 µM (active),–
COCC(=O)N(c1c(C)cccc1C)C(C)C(=O)OC (centres undefined),–,inactive
Clc1cccc(C(Cl)(Cl)Cl)n1,–,inactive
CC1(C)C(C=C(Cl)Cl)C1C(=O)OC(C#N)c1cccc(Oc2ccccc2)c1 (centres undefined),–,inactive
Nc1c(Cl)c(Cl)nc(C(=O)O)c1Cl,–,inactive
CCOc1nc(F)cc2nc(S(=O)(=O)Nc3c(Cl)cccc3Cl)nn12,–,inactive
C=C(C)CN(CC)c1c([N+](=O)[O-])cc(C(F)(F)F)cc1[N+](=O)[O-],19.5 µM (active),–
CS(=O)(=O)c1ccc(C(=O)C2C(=O)CCCC2=O)c([N+](=O)[O-])c1,–,inactive
COC(=O)c1c(C(F)F)nc(C(F)(F)F)c(C2=NCCS2)c1CC(C)C,–,inactive
CCNP(=S)(OC)O/C(C)=C/C(=O)OC(C)C (centres undefined),–,inactive
CC(C)Oc1cccc(NC(=O)c2ccccc2C(F)(F)F)c1,27.5 µM (active),–
CS(=O)(=O)c1cc(C(F)(F)F)ccc1C(=O)c1cnoc1C1CC1,–,inactive
CCC(C)n1c(=O)[nH]c(C)c(Br)c1=O (centres undefined),–,inactive

SMILES,AC50,outcome
CCOC(=O)C(C)OC(=O)c1cc(Oc2ccc(C(F)(F)F)cc2Cl)ccc1[N+](=O)[O-] (centres undefined),–,inactive
COc1cc(Cl)c(OC)cc1Cl,–,inactive
Cc1nc(N(C)C)nc(OC(=O)N(C)C)c1C,–,inactive
CCCCOCN(C(=O)CCl)c1c(CC)cccc1CC,15.2 µM (active),–
COc1cc(OC)nc(NC(=O)NS(=O)(=O)c2ncccc2OCC(F)(F)F)n1,–,inactive
CC(C)=CC1C(C(=O)OCc2coc(Cc3ccccc3)c2)C1(C)C (centres undefined),15 µM (active),–
Nc1c(Cl)c(F)nc(OCC(=O)O)c1Cl,–,inactive
CC(C)N1C(=O)N(c2ccccc2)CSC1=NC(C)(C)C,32 µM (active),–
O=C1C2CC=CCC2C(=O)N1SC(Cl)(Cl)Cl (centres undefined),1.85 µM (active),–
N#Cc1c(Cl)cccc1Cl,–,inactive
CNC(=O)N(C)c1nnc(C(C)(C)C)s1,–,inactive
CCOc1nc(C(Cl)(Cl)Cl)ns1,–,inactive
Cc1ccc(N=CN(C)C=Nc2ccc(C)cc2C)c(C)c1,14 µM (active),–
OC(c1ccc(Cl)cc1)(c1ccc(Cl)cc1)C(Cl)(Cl)Cl,10 µM (active),–
COP(=S)(OC)SCn1nnc2ccccc2c1=O,26.2 µM (active),–
COc1ccc(-c2ccccc2)cc1NNC(=O)OC(C)C,–,inactive
Cc1cnc(C2=NC(C)(C(C)C)C(=O)N2)c(C(=O)O)c1 (centres undefined),–,inactive
